SMILES strings stand for the structures. Calls of active or inactive are those of the source.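 How the source made its calls, unless noted: active means compounds whose cell count with miR-34 switched on is under 0.7 times the count with it off; inactive means the rest.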

Test [1] can be described thus: viability loss with induced miR-34 in A549 – imaging, A549 dox-inducible miR-34, nuclei and caspase counts, primary screen (AID 1347080). Conditions: A549 miR-34 inducible, Hoechst nuclei count, 48 h.
Test [2] is described as follows: MELAS cybrid and Rieske KO viability enhancers – cell-based, MELAS cybrids, Rieske KO mouse fibroblasts, CellTiter-Glo, primary screen (AID 1508586;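 active means mean z-score across replicates of 1.96 or higher in either the MELAS or the Rieske mutant cell line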;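 further: z relative to plate mean and SD of compound and empty wells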). The note with it: low glucose. For orientation: In ATP-based viability assays light output follows the ATP content of the culture.
[3] abbreviates: stronger effect = lower value, cell number ratio, induced over uninduced.
Where [4] appears, read: measured here: relative caspase fold change +Dox/-Dox.
Where [5] appears, read: measured here: total cells with miR-34 induction, stronger effect = lower value.
Setting [6] is: measured here: total cells without miR-34 induction.
The mark [7] stands for this setting: MELAS cybrid survival, CellTiter-Glo 48 h, stronger effect = higher value.
Where [8] appears, read: Rieske KO mouse fibroblast survival, CellTiter-Glo 72 h.
Further: test concentration not given here.

Turning to `Cc1[nH]c2ccccc2c1CCNC(=O)c1cccs1`, the fold change in test [1] (setting [3]) is 0.913 (inactive); in test [1] (setting [4]) it was 0.438. For the same compound, the cell count amounted to 7830 in test [1] (setting [5]) and 8570 in test [1] (setting [6]). Besides, the z-score is -0.422 (inactive) in test [2] (setting [7]) and 0.75 in test [2] (setting [8]).

`C=C1CCC(O)CC1=CC=C1CCC[C@@]2(C)[C@H]1CC[C@H]2C(C)CCCC(C)(C)O` (some centres not stated): the fold change was 0.933 (inactive) in test [1] (setting [3]) and 0.682 in test [1] (setting [4]). In addition, the cell count in test [1] (setting [5]) was found to be 7650; in test [1] (setting [6]) it was 8200. The z-score in test [2] (setting [7]) was -0.475 (inactive); in test [2] (setting [8]), 0.00368.

Consider `NC(N)=NN=Cc1c(Cl)cccc1Cl`, for which the fold change was 0.921 (inactive) in test [1] (setting [3]) and 0.613 in test [1] (setting [4]). The cell count in test [1] (setting [5]) was 8130; in test [1] (setting [6]), 8830. In addition, the z-score in test [2] (setting [7]) is -0.139 (inactive); in test [2] (setting [8]), -0.245.

In the case of `O=C(O)c1cc(I)ccc1NC(=O)C(Cc1ccccc1)NCc1ccccc1` (configuration not stated), the fold change in test [1] (setting [3]) is 0.835 (inactive); in test [1] (setting [4]), 0.632. Also, the cell count in test [1] (setting [5]) amounted to 8450; in test [1] (setting [6]), 10100. Also, the z-score in test [2] (setting [7]) is -0.035 (inactive); in test [2] (setting [8]), 1.09.

Consider `Cn1cc(-c2[nH]c3cc(NC(=O)C(N)C4CCCCC4)cc4c3c2C=NNC4=O)cn1` (configuration not stated), for which the fold change in test [1] (setting [3]) is 0.983 (inactive); in test [1] (setting [4]), 1.09. Moreover, the cell count in test [1] (setting [5]) was determined as 2060; in test [1] (setting [6]) it was 2100. Moreover, the values for the z-score in test [2] (setting [7]) and in test [2] (setting [8]) were 0.356 (inactive) and -0.0626, respectively.

For the compound `CCCCC(F)(F)C(=O)CCC1C(O)CC(=O)C1CCCCCCC(=O)O` (configuration not stated), the fold change is 0.926 (inactive) in test [1] (setting [3]) and 0.726 in test [1] (setting [4]). Further, the cell count was found to be 8100 in test [1] (setting [5]) and 8740 in test [1] (setting [6]). In addition, the z-score was 0.0399 (inactive) in test [2] (setting [7]) and -0.0235 in test [2] (setting [8]).

Turning to `CC1(C)SC2C(NC(=O)C(NC(=O)N3CCNC3=O)c3ccccc3)C(=O)N2C1C(=O)O` (configuration not stated), the fold change in test [1] (setting [3]) was 0.905 (inactive); in test [1] (setting [4]) it was 1.06. Further, the cell count in test [1] (setting [5]) was determined as 8030; in test [1] (setting [6]), 8880. Also, the z-score in test [2] (setting [7]) is -0.162 (inactive); in test [2] (setting [8]) it was -0.16.

As to `CC1C[C@H]2[C@@H]3CC(F)C4=CC(=O)C=C[C@]4(C)[C@]3(F)C(O)C[C@]2(C)[C@@]1(O)C(=O)CO` (some centres not stated), the fold change in test [1] (setting [3]) was 0.843 (inactive); in test [1] (setting [4]) it was 1.01. The cell count is 4530 in test [1] (setting [5]) and 5380 in test [1] (setting [6]). Besides, the z-score in test [2] (setting [7]) is -0.358 (inactive); in test [2] (setting [8]), -0.303.

For `COC1CC2CCC(C)[C@@](O)(O2)C(=O)C(=O)N2CCCCC2C(=O)OC(C(C)CC2CCC(O)C(OC)C2)CC(=O)C(C)C=C(C)C(O)C(OC)C(=O)C(C)CC(C)C=CC=CC=C1C` (some centres not stated), the fold change is 0.994 (inactive) in test [1] (setting [3]) and 1.19 in test [1] (setting [4]). Also, the cell count was 4070 in test [1] (setting [5]) and 4090 in test [1] (setting [6]). In addition, the z-score is 0.132 in test [2] (setting [7]) and 2.33 in test [2] (setting [8]).

As to `CCOC(=O)C(CCc1ccccc1)NC1CCCN2CCCC(C(=O)O)N2C1=O` (configuration not stated), the fold change in test [1] (setting [3]) was 0.927 (inactive); in test [1] (setting [4]) it was 0.673. The cell count in test [1] (setting [5]) was 7550; in test [1] (setting [6]), 8150. In addition, the figures for the z-score in test [2] (setting [7]) and in test [2] (setting [8]) were -0.275 (inactive) and -0.0266, respectively.

Take `CN1CCCC1CCO[C@](C)(c1ccccc1)c1ccc(Cl)cc1` (some centres not stated): the fold change in test [1] (setting [3]) is 0.919 (inactive); in test [1] (setting [4]), 1.18. For the same compound, the results for the cell count in test [1] (setting [5]) and in test [1] (setting [6]) were 7530 and 8200, respectively. Moreover, the z-score was -0.384 (inactive) in test [2] (setting [7]) and 0.111 in test [2] (setting [8]).

Turning to `CC(C)CC(NC(=O)C(Cc1ccccc1)NC(=O)c1cnccn1)B(O)O` (configuration not stated), the fold change in test [1] (setting [3]) is 0.948 (inactive); in test [1] (setting [4]), 0.953. Further, the cell count was found to be 1020 in test [1] (setting [5]) and 1080 in test [1] (setting [6]). For the same compound, the z-score in test [2] (setting [7]) was -0.496 (inactive); in test [2] (setting [8]), -2.5.

Regarding `O=C1CCC[C@@H]2[C@@H]3CCC[N+]4([O-])CCC[C@H](CN12)[C@@H]34` (some centres not stated), the fold change is 0.977 (inactive) in test [1] (setting [3]) and 0.789 in test [1] (setting [4]). The cell count in test [1] (setting [5]) was 9620; in test [1] (setting [6]), 9840. Further, the z-score was -0.359 (inactive) in test [2] (setting [7]) and 0.579 in test [2] (setting [8]).

`CN1CCCC1Cc1c[nH]c2ccc(CCS(=O)(=O)c3ccccc3)cc12` (configuration not stated): the fold change in test [1] (setting [3]) was 0.975 (inactive); in test [1] (setting [4]), 1.13. Further, the results for the cell count in test [1] (setting [5]) and in test [1] (setting [6]) were 9340 and 9580, respectively. Also, the z-score in test [2] (setting [7]) is -0.473 (inactive); in test [2] (setting [8]), -0.595.

Regarding `S=C=Nc1cccc(NC(=S)NCCCCNC(=S)Nc2cccc(N=C=S)c2)c1`, the fold change in test [1] (setting [3]) is 0.972 (inactive); in test [1] (setting [4]), 0.614. The cell count in test [1] (setting [5]) worked out at 7440; in test [1] (setting [6]) it was 7650. Further, the z-score in test [2] (setting [7]) was -0.615 (inactive); in test [2] (setting [8]), 0.0526.

For the compound `CC(CCC(=O)O)C1CC[C@H]2[C@@H]3CC(O)[C@@H]4CC(O)CC[C@]4(C)[C@@H]3CC[C@]12C` (some centres not stated), the values for the fold change in test [1] (setting [3]) and in test [1] (setting [4]) were 0.928 (inactive) and 0.729, respectively. Further, the cell count in test [1] (setting [5]) was found to be 9520; in test [1] (setting [6]), 10300. Moreover, the z-score is -0.299 (inactive) in test [2] (setting [7]) and 0.38 in test [2] (setting [8]).

As to `O=C(NN=Cc1ccc(O)c(O)c1)c1cc2ccccc2cc1O`, the fold change in test [1] (setting [3]) was 0.949 (inactive); in test [1] (setting [4]), 0.497. The results for the cell count in test [1] (setting [5]) and in test [1] (setting [6]) were 8120 and 8550, respectively. Besides, the z-score is -0.481 (inactive) in test [2] (setting [7]) and 0.559 in test [2] (setting [8]).
